The results in this text go back to PubChem BioAssay (NCATS).

Each structure is given as a SMILES string. Where “and” joins values, the source holds several entries; their conditions need not be identical. Identical values can stand only once. Records with an inconclusive call do not appear. Calls of active or inactive are those of the source. Unless noted, calls come from the whole dose curve; as a rule, active = well fitted curve in the direction sought with a large enough effect; inconclusive = small, poorly fitted or top-dose-only effect, or another doubt; inactive = no such curve, though single readings can be large; an effect the other way counts as inactive or inconclusive.

Assay [1] deals with ATP-dependent 6-phosphofructokinase (Trypanosoma brucei brucei) (UniProt O15648). In words: qHTS Assay to Find Inhibitors of T. brucei phosphofructokinase: hit validation (AID 492961).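 Note: luminescence reports ADP formed as PFK phosphorylates fructose-6-phosphate with ATP; series mostly up to about 51 µM; % is set by controls: 0 for no effect and ±100 for the full control effect.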 The procedure, abridged: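 In this biochemical qHTS validation, titrated compounds were tested against 1.25 nM PFK with 0.1 mM ATP and 0.5 mM F6P. Percent activity came from controls lacking or containing enzyme.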
Chain of ATP-dependent 6-phosphofructokinase (Trypanosoma brucei brucei) (O15648 whole entry, looked up): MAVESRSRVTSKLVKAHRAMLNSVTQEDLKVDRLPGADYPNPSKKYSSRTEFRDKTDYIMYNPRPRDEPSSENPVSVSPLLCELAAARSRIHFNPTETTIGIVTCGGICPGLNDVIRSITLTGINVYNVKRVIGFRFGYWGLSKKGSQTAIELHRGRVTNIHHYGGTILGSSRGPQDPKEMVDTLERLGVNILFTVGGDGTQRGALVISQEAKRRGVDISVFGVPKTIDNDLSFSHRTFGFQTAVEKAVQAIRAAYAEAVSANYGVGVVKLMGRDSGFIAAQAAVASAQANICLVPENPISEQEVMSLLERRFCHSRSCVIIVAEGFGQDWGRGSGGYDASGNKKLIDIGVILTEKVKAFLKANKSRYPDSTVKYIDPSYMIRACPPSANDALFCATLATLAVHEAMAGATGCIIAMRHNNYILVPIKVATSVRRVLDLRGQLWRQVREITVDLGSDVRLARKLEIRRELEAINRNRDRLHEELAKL
On the technique in general: qHTS replaces the single test concentration by a dilution series.

Assay [2] can be described thus: Validation screen for small molecules that induce genotoxicity in human embryonic kidney (HEK293T) cells expressing luciferase-tagged ELG1 (AID 493106). Note: 0% is about no effect. The procedure, abridged:
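Reporter-gene quantitative HTS in HEK293T cells carrying luciferase-tagged ELG1, whose level climbs under genotoxic stress. Compound exposure lasts 16 hr at 37 °C before luciferase detection.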

The target of assay [3] is ATPase family AAA domain-containing protein 5 (Homo sapiens) (UniProt Q96QE3). Kind of assay: Validation screen for small molecules that inhibit ELG1-dependent DNA repair in human embryonic kidney (HEK293T) cells expressing luciferase-tagged ELG1 (AID 493107). Note: nearly all actives have a fitted effect of over 70% in size. Note: potency is the fitted concentration of half-maximal effect. A digest of the protocol:
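Quantitative HTS in HEK293T cells carrying luciferase-tagged ELG1, stimulated with 5-fluorouridine alongside compound for 16 hr. Loss of luciferase signal marks inhibition of ELG1 response.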

Assay [4] addresses Thyrotropin-releasing hormone receptor (Homo sapiens) (UniProt P34981). Kind of assay: qHTS for Small Molecule Agonists and Allosteric Enhancers of Human TRH Receptor: Validation Screen for Agonists (AID 493127;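 active = calcium activation more than 3 SD above the typical response in the agonist read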;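 note: intracellular calcium rise by fluo-8 fluorescence before TRH EC20 addition; 0% is about no effect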). Conditions: TRH receptor agonist cell assay; at 2 µM; stronger effect = higher value. A digest of the protocol: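 Gq-coupled calcium mobilization in TRHR cells after compound addition, monitored kinetically with fluo-8 dye on an FDSS reader.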

Assay [5] is described as follows: Nrf2 qHTS screen for inhibitors: Validation (AID 493153; active = well fitted inhibition curve with a large enough effect in the main read-out, with a control signal flat, not every such curve was filed as active). Conditions: Potency: luciferase luminescence; viability change: measured here: cytotoxicity max response. The procedure, abridged:
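Dose-response validation uses reporter A549 cells with firefly luciferase under an antioxidant response element. Compounds stay on cells 18-24 h at 37°C, and luminescence indicates Nrf2-driven transcription.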

Assay [6] is described as follows: qHTS for Inhibitors of Cell Surface uPA Generation: Validation Assay (AID 493164).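 Note: RAW 264.7 macrophage cells exposed to compound for 18 h; 0% is about no effect.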 A digest of the protocol: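 RAW 264.7, 4000 cells/well, o/n plating; cpd 7-pt 1:5 dilution 2.45 nM–38.3 uM final; 18 h, 37 C/5% CO2; ATP-Lite, 5 s luminescence exposure.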
The target in assay [7] is Galactokinase (Homo sapiens) (UniProt P51570). Kind of assay: qHTS Validation Assay for Inhibitors of Human Galactokinase (GALK) (AID 493189). Note: 0% is about no effect. The procedure, abridged: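 5 nM GALK / 100 uM galactose / 35 uM ATP, 20 mM HEPES pH8.0, 5 mM MgCl2, 60 mM NaCl, 1 mM DTT, 0.01% BSA (final). RT 1 h; Kinase-Glo Plus luminescence.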
Chain of Galactokinase (Homo sapiens) (P51570 whole entry, looked up): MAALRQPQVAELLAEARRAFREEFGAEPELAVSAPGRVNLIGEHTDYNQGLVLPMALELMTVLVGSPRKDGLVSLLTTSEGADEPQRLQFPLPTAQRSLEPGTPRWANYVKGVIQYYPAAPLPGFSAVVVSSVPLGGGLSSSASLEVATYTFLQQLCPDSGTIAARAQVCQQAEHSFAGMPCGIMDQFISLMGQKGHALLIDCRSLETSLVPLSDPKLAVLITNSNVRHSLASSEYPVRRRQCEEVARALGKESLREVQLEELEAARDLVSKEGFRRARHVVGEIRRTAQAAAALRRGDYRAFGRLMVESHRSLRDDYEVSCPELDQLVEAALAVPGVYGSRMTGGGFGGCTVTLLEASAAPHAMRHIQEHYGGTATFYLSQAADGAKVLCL
The nature of assay [8]: Validation screen for small molecules that induce DNA re-replication in SW480 colon adenocarcinoma cells (AID 504364). Note: 0% is about no effect. The procedure, abridged: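 Cells are treated 48 hr with test compound, stained 40 min with Hoechst at 37 C, and scanned for nuclear fluorescence; compounds inducing re-replication increase nuclei with elevated intensity.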
The target of assay [9] is Peptidyl-prolyl cis-trans isomerase NIMA-interacting 1 (Homo sapiens) (UniProt Q13526). Kind of assay: qHTS Validation Assay to Find Inhibitors of Pin1 (AID 504536; active = well fitted inhibition curve with a large enough effect in the polarisation, with a control signal flat, not every such curve was filed as active; the % refers to the polarisation;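 note: 0% = full Pin1 enzyme wells and -100% = no-enzyme wells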). A digest of the protocol:
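Fluorescence polarization competition: compounds (titration) displace HiFluor-488-labeled Pin1-1b peptide from Pin1 (0.3 uM final) in pH 7.5 HEPES buffer with DTT, 10 min at room temperature; %Activity normalized to no-enzyme wells, curves fitted.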

Assay [10] addresses Phosphoglycerate kinase, glycosomal (Trypanosoma brucei brucei) (UniProt P07378). Kind of assay: qHTS Validation Assay to Find Inhibitors of Phosphoglycerate Kinase (AID 504547).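 Note: control wells lack PGK and mark full inhibition.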 The procedure, abridged: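 Inhibition of the enzyme is judged by a Kinase-Glo Plus luminescent signal following a one-hour incubation at room temperature. Because 1,3-BPG is unstable, it is made in situ by GAPDH at 100nM final; no-PGK wells define the baseline.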

For assay [11], the target named is phosphoglycerate mutase (Leishmania major) (UniProt Q4Q090). Kind of assay: qHTS Validation Assay to Find Inhibitors of Phosphoglycerate Mutase (AID 504548). Note: series mostly up to about 58 µM; % is set by controls: 0 for no effect and ±100 for the full control effect. A digest of the protocol: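 Lm PGAM at 1.25 nM final with substrate in 100 mM TEA pH 7.6, 5 mM MgCl2, 0.01% Tween-20; 45 min at room temperature. Kinase-GloPlus added, 10 min, end-point luminescence read.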

Assay [12] deals with Ubiquitin carboxyl-terminal hydrolase 1 (Homo sapiens) (UniProt O94782). Kind of assay: Inhibitors of USP1/UAF1: Pilot qHTS (AID 504865). Note: nearly all actives have a fitted effect of over 35% in size. Note: potency is the fitted concentration of half-maximal effect. The procedure, abridged:
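In 50mM HEPES pH 7.8 containing 0.5mM EDTA, 1mM TCEP, 0.1 mg/ml BSA and 0.01% Tween-20, 1nM USP1/UAF1 is exposed to compound for 15 min, then Ub-Rho (150nM final) is added and fluorescence is read over time.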

Assay [13] in a line: qHTS for Inhibitors of ATXN expression: Validation of Cytotoxic Assay (AID 588349).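 Note: cells exposed to compound for 72 hr; % is set by controls: 0 for no effect and ±100 for the full control effect.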 A digest of the protocol: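 HEK293, compound dose series, 72 hr / 37 degrees C; viability via CellTiter Glo (intracellular ATP).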
Assay [14] can be described thus: qHTS for Inhibitors of ATXN expression: Validation (AID 588378). Note: series mostly up to about 57 µM; % is set by controls: 0 for no effect and ±100 for the full control effect; nearly all actives have a fitted effect of over 75% in size. The procedure, abridged: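 Compounds were pinned onto attached HEK293 cells carrying an ATXN2-firefly luciferase construct and incubated 24 hrs at 37 degrees C. Each well then received a fluorescent viability reagent followed by luciferase substrate for end-point luminescence.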
Assay [15] addresses Estrogen receptor (Homo sapiens) (UniProt P03372). In words: qHTS assay for small molecule antagonists of estrogen receptor alpha signaling (AID 588513; active = well fitted curve in the direction sought with a large enough effect in the signal ratio, with a control signal flat, not every such curve was filed as active; the % refers to the signal ratio; note: % is set by controls: 0 for no effect and ±100 for the full control effect). A digest of the protocol:
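Fluorescence from CCF4 substrate after 2 h at room temperature gave reporter activity; cells had been exposed to compound and 0.5nM 17-beta-estradiol for 18 h at 37 C. Hill-equation fitting yielded IC50 and maximal response.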

The target of assay [16] is Bile acid receptor (Homo sapiens) (UniProt Q96RI1). Kind of assay: qHTS assay for small molecule antagonists of farnesoid X receptor signaling (AID 588526; calls by dose curve; note: % is set by controls: 0 for no effect and ±100 for the full control effect). A digest of the protocol: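 Beta-lactamase reporter antagonist mode: HEK293T FXR-UAS-bla cells, titrated compound, CDCA stimulation, 16 h 37 C, CCF4 dye 2 h RT. Data normalized to CDCA 50 uM and DMSO; Hill-fit IC50.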

For assay [17], the target named is DNA dC->dU-editing enzyme APOBEC-3G (Homo sapiens) (UniProt Q9HC16). In words: qHTS for inhibitors of Vif-A3G interactions: Validation (AID 588379). Note: 0% is about no effect. A digest of the protocol: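 HeLa cells stably expressing Vif and A3G-eYFP, 700 cells/well, incubated overnight at 37 deg C, then exposed to compound overnight at 37 deg C. Inhibition of Vif-mediated degradation read as increased yellow fluorescence (Ex 488/Em 500-530) by laser-scanning cytometry.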
Chain of DNA dC->dU-editing enzyme APOBEC-3G (Homo sapiens) (Q9HC16 whole entry, looked up): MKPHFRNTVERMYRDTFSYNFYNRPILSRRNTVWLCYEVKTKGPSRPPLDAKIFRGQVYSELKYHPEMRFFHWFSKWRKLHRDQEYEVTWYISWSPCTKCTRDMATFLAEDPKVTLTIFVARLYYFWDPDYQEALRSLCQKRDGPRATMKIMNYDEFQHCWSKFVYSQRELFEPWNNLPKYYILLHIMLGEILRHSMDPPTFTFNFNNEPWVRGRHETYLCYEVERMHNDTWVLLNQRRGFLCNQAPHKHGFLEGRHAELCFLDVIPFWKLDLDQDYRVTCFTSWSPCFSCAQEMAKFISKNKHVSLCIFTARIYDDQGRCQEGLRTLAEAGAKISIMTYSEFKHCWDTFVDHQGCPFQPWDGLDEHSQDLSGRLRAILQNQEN

In assay [18] the target is Estrogen receptor (Homo sapiens) (UniProt P03372). In words: qHTS assay for small molecule agonists of estrogen receptor alpha signaling (AID 588514; calls by dose curve;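 note: 0% = vehicle only and 100% = reference agonist; nearly all actives have a fitted effect of over 70% in size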). The procedure, abridged:
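Reporter-gene assay. […] controls beta-lactamase in HEK 293 GripTite cells; after 18 hrs with compound, CCF4 substrate is added for 2 hrs and fluorescence is read.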

Chain of Ubiquitin carboxyl-terminal hydrolase 1 (Homo sapiens) (O94782 whole entry, looked up): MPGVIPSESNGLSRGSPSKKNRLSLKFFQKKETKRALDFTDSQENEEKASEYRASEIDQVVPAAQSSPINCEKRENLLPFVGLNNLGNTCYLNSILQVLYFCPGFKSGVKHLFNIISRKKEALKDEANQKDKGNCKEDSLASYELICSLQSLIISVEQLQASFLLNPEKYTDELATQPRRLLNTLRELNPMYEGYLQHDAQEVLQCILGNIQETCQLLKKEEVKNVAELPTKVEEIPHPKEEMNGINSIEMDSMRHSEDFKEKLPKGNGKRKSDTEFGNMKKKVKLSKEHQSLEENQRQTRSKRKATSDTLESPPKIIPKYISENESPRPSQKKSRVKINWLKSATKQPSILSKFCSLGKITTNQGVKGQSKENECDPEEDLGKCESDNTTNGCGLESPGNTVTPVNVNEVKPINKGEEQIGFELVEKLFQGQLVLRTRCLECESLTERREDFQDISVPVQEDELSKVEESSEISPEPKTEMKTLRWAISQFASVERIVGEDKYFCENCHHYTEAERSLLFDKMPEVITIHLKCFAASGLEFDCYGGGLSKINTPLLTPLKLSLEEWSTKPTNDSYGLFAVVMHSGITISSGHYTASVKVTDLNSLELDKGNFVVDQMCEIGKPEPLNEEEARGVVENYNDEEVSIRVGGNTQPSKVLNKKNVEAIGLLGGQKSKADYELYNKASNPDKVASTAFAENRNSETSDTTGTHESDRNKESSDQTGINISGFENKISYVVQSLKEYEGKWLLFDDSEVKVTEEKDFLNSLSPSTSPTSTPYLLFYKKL
Chain of Peptidyl-prolyl cis-trans isomerase NIMA-interacting 1 (Homo sapiens) (Q13526 whole entry, looked up): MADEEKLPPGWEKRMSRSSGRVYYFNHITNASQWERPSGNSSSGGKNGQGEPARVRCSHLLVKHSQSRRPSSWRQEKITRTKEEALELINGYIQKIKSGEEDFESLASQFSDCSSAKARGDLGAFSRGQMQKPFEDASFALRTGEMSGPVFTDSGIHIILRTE
Chain of ATPase family AAA domain-containing protein 5 (Homo sapiens) (Q96QE3 whole entry, looked up, the tested form may be a part): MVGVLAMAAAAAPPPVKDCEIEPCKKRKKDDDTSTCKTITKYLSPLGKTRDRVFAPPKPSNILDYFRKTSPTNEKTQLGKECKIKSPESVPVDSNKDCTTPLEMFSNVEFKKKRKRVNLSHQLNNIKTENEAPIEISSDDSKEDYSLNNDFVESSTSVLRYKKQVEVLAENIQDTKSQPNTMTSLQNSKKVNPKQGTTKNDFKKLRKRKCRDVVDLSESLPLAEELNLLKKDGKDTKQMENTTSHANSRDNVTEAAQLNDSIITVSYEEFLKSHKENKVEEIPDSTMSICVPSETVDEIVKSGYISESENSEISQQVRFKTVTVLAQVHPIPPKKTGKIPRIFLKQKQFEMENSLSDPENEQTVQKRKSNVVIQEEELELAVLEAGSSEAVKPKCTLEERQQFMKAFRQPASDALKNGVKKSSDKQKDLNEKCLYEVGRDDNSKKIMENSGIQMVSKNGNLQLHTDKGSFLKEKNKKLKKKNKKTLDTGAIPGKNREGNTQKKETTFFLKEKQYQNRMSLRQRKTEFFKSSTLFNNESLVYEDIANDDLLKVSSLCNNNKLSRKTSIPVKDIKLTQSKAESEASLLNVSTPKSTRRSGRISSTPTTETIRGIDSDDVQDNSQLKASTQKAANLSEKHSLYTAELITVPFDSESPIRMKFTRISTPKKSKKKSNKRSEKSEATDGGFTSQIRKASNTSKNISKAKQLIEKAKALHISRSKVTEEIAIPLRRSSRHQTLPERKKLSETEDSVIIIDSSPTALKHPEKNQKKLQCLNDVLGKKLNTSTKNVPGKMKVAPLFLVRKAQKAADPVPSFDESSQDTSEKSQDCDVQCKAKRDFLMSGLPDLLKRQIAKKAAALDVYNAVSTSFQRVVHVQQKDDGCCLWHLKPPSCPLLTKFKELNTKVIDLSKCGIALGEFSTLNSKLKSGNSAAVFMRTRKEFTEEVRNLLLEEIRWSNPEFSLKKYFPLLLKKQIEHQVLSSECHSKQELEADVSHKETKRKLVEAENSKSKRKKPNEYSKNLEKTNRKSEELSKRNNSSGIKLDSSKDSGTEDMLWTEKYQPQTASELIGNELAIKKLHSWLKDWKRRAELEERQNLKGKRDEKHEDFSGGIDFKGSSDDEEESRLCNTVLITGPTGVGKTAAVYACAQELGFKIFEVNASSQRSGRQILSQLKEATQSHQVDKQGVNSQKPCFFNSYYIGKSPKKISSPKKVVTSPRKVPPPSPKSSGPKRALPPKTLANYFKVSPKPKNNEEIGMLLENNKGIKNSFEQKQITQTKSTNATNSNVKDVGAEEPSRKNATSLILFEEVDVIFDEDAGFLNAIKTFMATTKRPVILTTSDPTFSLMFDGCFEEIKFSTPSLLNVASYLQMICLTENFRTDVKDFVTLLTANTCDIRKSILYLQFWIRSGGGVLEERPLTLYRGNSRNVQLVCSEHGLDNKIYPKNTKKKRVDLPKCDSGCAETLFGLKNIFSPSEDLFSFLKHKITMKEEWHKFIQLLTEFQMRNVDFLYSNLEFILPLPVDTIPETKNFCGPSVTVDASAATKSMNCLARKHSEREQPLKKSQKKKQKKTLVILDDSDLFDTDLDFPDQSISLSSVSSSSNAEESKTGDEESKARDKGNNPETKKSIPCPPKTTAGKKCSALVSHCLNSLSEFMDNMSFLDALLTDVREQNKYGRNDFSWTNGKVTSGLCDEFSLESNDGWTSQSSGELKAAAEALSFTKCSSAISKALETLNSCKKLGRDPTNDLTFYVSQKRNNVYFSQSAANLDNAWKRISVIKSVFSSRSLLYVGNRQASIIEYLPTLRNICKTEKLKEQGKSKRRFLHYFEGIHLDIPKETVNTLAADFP
Chain of Thyrotropin-releasing hormone receptor (Homo sapiens) (P34981 whole entry, looked up): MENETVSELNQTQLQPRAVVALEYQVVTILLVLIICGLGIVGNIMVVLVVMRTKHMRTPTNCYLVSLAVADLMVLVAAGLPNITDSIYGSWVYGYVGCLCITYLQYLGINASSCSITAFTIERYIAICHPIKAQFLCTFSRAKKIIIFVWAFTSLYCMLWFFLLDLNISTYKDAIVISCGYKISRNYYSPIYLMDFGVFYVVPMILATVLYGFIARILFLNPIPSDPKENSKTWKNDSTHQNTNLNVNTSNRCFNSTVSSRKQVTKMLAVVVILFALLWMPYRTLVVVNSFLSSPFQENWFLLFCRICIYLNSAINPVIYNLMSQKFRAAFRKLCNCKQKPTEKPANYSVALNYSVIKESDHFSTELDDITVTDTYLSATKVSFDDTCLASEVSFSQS
Chain of Phosphoglycerate kinase, glycosomal (Trypanosoma brucei brucei) (P07378 whole entry, looked up): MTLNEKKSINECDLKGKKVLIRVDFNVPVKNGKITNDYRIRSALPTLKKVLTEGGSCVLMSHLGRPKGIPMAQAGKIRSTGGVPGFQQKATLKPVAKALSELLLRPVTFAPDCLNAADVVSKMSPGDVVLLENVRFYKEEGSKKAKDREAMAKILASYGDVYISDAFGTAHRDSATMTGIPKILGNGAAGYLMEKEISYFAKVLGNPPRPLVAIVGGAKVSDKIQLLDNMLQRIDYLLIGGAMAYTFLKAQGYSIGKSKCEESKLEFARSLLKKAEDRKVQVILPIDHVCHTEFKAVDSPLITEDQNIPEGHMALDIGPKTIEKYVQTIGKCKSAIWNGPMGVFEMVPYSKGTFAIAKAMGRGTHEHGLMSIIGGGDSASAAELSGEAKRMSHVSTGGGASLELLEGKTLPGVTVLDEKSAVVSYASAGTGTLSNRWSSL

As to `COc1nc(C)nc(Cl)c1NC1=NCCN1`, the Potency entry in [1], in [2], in assay [3], in assay [5], in assay [7] and in assay [8] was “inactive” each time. Further, the Potency result in [9], in assay [10], in [12] and in assay [14] was “inactive” throughout. For the same compound, the activation in assay [4] was 0.688% (inactive). Also, in [5], the viability change worked out at 4.38%. The compound was classed as inactive in [6], in [11] and in assay [13].

As for `CN(CCOc1ccc(NS(C)(=O)=O)cc1)CCc1ccc(NS(C)(=O)=O)cc1`, the Potency entry in [1] and in assay [12] was “inactive” in each case.

`CCOC(=O)Nc1ccc(NCc2ccc(F)cc2)nc1N`: the Potency entry in assay [1], in assay [2], in assay [3], in [8] and in [14] was “inactive” each time. Further, the call in assay [6], in [11] and in assay [13] was inactive.

As for `COc1ccccc1OCCNCC(O)COc1cccc2[nH]c3ccccc3c12` (stereo not given), the Potency entry in assay [1], in [2], in [5], in assay [9], in assay [10] and in [12] was “inactive” throughout. In addition, the viability change in assay [5] was -0.159%. For the same compound, the outcome in [6] and in [11] was inactive.

As for `CCOC(=O)C(C)(C)Oc1ccc(Cl)cc1`, the Potency entry in assay [2], in assay [3], in assay [5], in [7], in assay [12] and in [14] was “inactive” in each case. The Potency result in [16] is “inactive”. Also, in assay [4], the activation was -8.94% (inactive). Further, in [5], the viability change is -5.48%. In addition, the compound was called inactive in assay [6], in assay [11] and in assay [15].

For the compound `CCOC(=O)c1ncn2c1CN(C)C(=O)c1cc(F)ccc1-2`, the Potency result in assay [2], in [3], in assay [5], in [7], in assay [8] and in assay [10] was “inactive” throughout. The Potency result in assay [12] and in assay [14] was “inactive” throughout. Besides, in assay [5], the viability change was 2.56%. The call in assay [6], in assay [11] and in [17] was inactive.

In the case of `NCCS(=O)(=O)O`, the Potency entry in assay [2], in assay [3], in assay [5], in assay [7], in assay [8] and in assay [10] was “inactive” each time. Besides, the Potency entry in assay [12] and in assay [14] was “inactive” in each case. The activation in [4] was 1.12% (inactive). Further, the viability change in assay [5] is -6.75%. In addition, the call in assay [6], in assay [11], in assay [17], in assay [15] and in assay [18] was inactive.

For `OCCN(CCO)c1nc(N2CCCCC2)c2nc(N(CCO)CCO)nc(N3CCCCC3)c2n1`, the Potency result in [2], in assay [7], in assay [8], in assay [10] and in [14] was “inactive” throughout. Moreover, the Potency in assay [3] was 231 nM (active); in assay [12], 31.6 µM (active) and 22.4 µM (active). For the same compound, in assay [4], the activation was 25.4% (inactive). Moreover, the outcome in assay [6], in [11] and in assay [17] was inactive.

Consider `COc1ccccc1OCC(O)CN1CCN(CC(=O)Nc2c(C)cccc2C)CC1` (stereo not given), for which the Potency result in [2], in [3], in assay [5], in [7], in [9] and in assay [12] was “inactive” in each case. Also, in [14], the Potency result was “inactive”. For the same compound, the activation in [4] was 0.375% (inactive). In addition, the viability change in [5] is -3.01%. The result in assay [6] and in assay [11] was inactive.
